Results published in PubChem BioAssay (EPA / NIEHS).
The source made the active and inactive calls. The calls were made as follows: active = hit-call score of the fitted dose curve at least 0.9, where 1 is the maximum; inactive = score below 0.9.

assay: ATG_M_06_CIS: Attagene CIS-FACTORIAL HepG2 Assay for M06 Transcription Factor (Internal Marker) (AID 2282950); settings: HepG2 Attagene CIS-FACTORIAL M06 internal marker reporter; actives raise or lower the signal
Method: ATG_CIS is a cell-based, multiplexed-readout assay that uses HepG2, a human liver cell line, with measurements taken at 24 hours after chemical dosing in a 24-well plate.ATG_M_06_CIS is one of 52 assay component(s) measured or calculated from the ATG_CIS assay. It is designed to make measurements of mRNA induction, a form of inducible reporter, as detected with fluorescence intensity signals by Reverse transcription polymerase chain reaction (RT-PCR) and Capillary electrophoresis technology.Data from the assay component ATG_M_06_CIS was analyzed into 1 assay endpoint. This assay endpoint, ATG_M_06_CIS, was analyzed with bidirectional fitting relative to DMSO as the negative control and baseline of activity. Using a type of inducible reporter, measures of mRNA for gain or loss-of-signal activity can be used to understand the background control at the transcription factor-level as they relate to the gene . Furthermore, this assay endpoint can be referred to as a secondary readout, because this assay has produced multiple assay endpoints where this one serves a background control function. To generalize the intended target to other relatable targets, this assay endpoint is annotated to the background measurement intended target family, where the subfamily is internal marker.
Human liver HepG2 cells are transiently transfected with multiple reporter transcription units (MRTUs) in 6-well plates using FuGene 6 reagent (Roche; 3 ml FuGene/1 mg DNA). The MRTU constructs are regulated by a cis-regulating element (promoter). […] A major difference between the CIS and TRANS system is that in CIS activities of endogenous TFs are measured, whereas the TRANS assay evaluates changes in activities of exogenous, chimeric NR-Gal4 proteins. […] At the end of 24 hour incubation, total RNA was isolated using TriZol reagent (Invitrogen). The isolated RNA is then reverse-transcribed using oligo(dT) primer and Mo-MLV reverse transcriptase (Invitrogen) with DNAse I (Ambion) treatment for 30 min. The one-tenth of the produced cDNA was amplified by PCR using Taq DNA polymerase (Invitrogen) and two reporter sequence-specific primers. The PCR products were fluorescently labeled by primer extension with 6-arboxyfluorescein (6-FAM) 5'-labeled reporter sequence-specific primer (2 min at 95 C, 20 s at 68 C and 10 min at 72 C) and these products were digested with 5U of HpaI (New England Biolabs) for 2h at 37 C. The fragments were purified using Qiaquick PCR columns (Qiagen), analyzed on an ABI 3130xL genetic analyzer (Applied Biosystems) with peak positions identified by using a set of X-rhodamine (ROX)-labeled MapMarker1000 molecular weight standards (BioVentures). The raw capillary electrophoresis data was processed using Attagraph software (Attagene).

outcome, inactive:
CCCC(=O)OC
CCO[Si](CCCN)(OCC)OCC
CC/C=C\CCO
CC(=O)OC(C)(C)Cc1ccccc1
CCCCOC(=O)COc1ccc(Cl)cc1Cl
NC(=O)c1ccc(N)cc1
C=CCOC(=O)C(=C)C
C=CC(C)(CCC=C(C)C)OC(=O)c1ccccc1 (stereo not given)
CN(C)CCC(c1ccc(Cl)cc1)c1ccccn1 (stereo not given)
CC/C=C\CC/C=C/C(OCC)OCC
Clc1ccc(Sc2cc(Cl)c(Cl)cc2Cl)cc1
c1ccc(CNc2ncnc3nc[nH]c23)cc1
CCC(C)=NO
CNC[C@H](O)[C@@H](O)[C@H](O)[C@H](O)CO
OCCOCCOCCOCCOCCO
CCCC(=O)OC/C=C(\C)CCC=C(C)C
O=C(O)Cc1c[nH]c2ccccc12
CN(C)CCCN1c2ccccc2CCc2ccc(Cl)cc21
CC(C)(Oc1ccc(Cl)cc1)C(=O)O
CC/C=C/CCO
N#CCN(CC#N)CCN(CC#N)CC#N
[O-][n+]1ccc(Cl)cc1
c1cc(N(CC2CO2)CC2CO2)ccc1Cc1ccc(N(CC2CO2)CC2CO2)cc1 (stereo not given)
NC(=O)c1ccc([N+](=O)[O-])cc1Cl
NCc1ccccc1
O=C(O)c1ccccc1C(=O)O
O=C(c1ccccc1)c1ccccc1O
CC(C)CC(=O)CC(C)C
CCC(C)C1N=C(C)C(C)S1 (stereo not given)
CC=CC(=O)O
CCC(C)(CCC(C)C)C(=O)O (stereo not given)
C=C(C)C(=O)OCCCCCC
CC(C)=CCOC(=O)c1ccccc1
CCC(=O)OCc1ccc(OC)cc1
O=[N+]([O-])c1ccccc1C(F)(F)F
CO[Si](CCCNCCN)(OC)OC
O=C1NC(=O)C2CC=CCC12 (stereo not given)
O=S(=O)(O)c1cccc2ccccc12
CCOC(=O)CC(=O)OCC
C[C@H]1C[C@H]2[C@@H]3CCC4=CC(=O)C=C[C@]4(C)[C@@]3(F)[C@@H](O)C[C@]2(C)[C@@]1(O)C(=O)CO
